# Bioassay records (PubChem)
# In the library only some 4.6% were active in any assay of this set; here they are far more common.
# FXN GAA850 act: increases GAA850 frataxin promoter reporter activity; HEK293 lucGAA850 FXN promoter luciferase reporter, 24 h; percent of 10 µM SAHA response; activation, % at 6 µM; 360,000 compounds, 0.56% hits;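 active = activation above the average of all compounds screened plus 3 SD, cutoff fixed separately per campaign, cut at about 7.5% in these data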;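 note: 0% = DMSO wells and 100% = 10 µM SAHA wells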
# AHR act: human AHR activation; AID 2796; activation, % at 5 µM; 320,000 compounds, 2.5% hits; P35869; AHR-responsive luciferase reporter cells, luminescence; in the data active = activation above about 47%;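 note: 0% = vehicle wells and 100% = reference agonist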
# Target sequence (P35869 whole entry, looked up): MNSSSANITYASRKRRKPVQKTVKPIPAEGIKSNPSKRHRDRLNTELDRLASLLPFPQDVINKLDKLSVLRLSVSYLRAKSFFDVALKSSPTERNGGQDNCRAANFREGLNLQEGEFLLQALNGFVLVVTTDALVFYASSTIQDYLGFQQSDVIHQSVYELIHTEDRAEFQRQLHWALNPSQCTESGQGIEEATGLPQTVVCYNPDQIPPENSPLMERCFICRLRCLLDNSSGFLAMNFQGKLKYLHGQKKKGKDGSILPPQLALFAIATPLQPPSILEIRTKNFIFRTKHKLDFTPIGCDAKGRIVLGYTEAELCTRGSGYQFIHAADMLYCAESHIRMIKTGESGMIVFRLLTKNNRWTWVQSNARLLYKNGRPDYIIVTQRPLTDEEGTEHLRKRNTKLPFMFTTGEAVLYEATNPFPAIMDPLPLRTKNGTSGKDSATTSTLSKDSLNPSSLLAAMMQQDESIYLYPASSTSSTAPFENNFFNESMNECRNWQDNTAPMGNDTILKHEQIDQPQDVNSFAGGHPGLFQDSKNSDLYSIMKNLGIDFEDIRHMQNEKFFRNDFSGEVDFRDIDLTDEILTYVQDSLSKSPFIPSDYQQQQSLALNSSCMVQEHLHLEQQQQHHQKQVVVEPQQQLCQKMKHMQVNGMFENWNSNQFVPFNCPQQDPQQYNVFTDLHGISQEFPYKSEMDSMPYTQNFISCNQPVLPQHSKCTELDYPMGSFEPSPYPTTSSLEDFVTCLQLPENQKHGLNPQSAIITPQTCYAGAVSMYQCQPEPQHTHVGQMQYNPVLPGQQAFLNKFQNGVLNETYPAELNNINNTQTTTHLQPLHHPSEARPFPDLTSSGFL
# HSF-1 act: increases HSF-1 driven luciferase reporter signal. NIH3T3-HGL HSF-1 luciferase reporter, MG132, 8 h; 100% = twice DMSO control signal. AID 504408. 300,000 compounds, 1.7% hits. activation, % at 9 µM;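 active = mean replicate activation of at least 50% with a set share of replicates each reaching 50%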;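 note: 0% = median of the neutral control wells and 100% = twice that signal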
# HSF1 inhib: HSF1 inhibition; NIH3T3-HGL HSE-luciferase, MG132-induced, luminescence 8 h; hits give low values; 300,000 compounds, 0.77% hits; activity change, negative = inhibition, % at 7.5 µM (by protocol);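 active = more than half of replicate wells show activity change below -50%, luminescence cut by over half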;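 note: luciferase reports HSF-1 transcriptional activity via heat shock element; 0% = median of DMSO wells and -100% = zero luminescence signal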
# Active calls of the source: *; ? = inconclusive; / = no result shown.
SMILES,FXN GAA850 act,AHR act,HSF-1 act,HSF1 inhib
Nc1c(C(=O)NCCc2ccc(Cl)cc2)sc2ccc(S(=O)(=O)N3CCCCC3)cc12,/,4,63*,36
COc1ccc(/C=C/C(=O)Oc2ccc(C=O)cc2OC)cc1,1,-1,13,-11
Cn1cc(C(=O)N/N=C/c2cccs2)c2ccccc21,6,109*,23,19
CCOc1cc(NC(=O)c2ccco2)c(OCC)cc1NC(=O)Cc1cccc(OC)c1,3,54*,7,-5
CC(C)(C)C(=O)Nc1nc(-c2ccccc2)ns1,1,8,44,4
CCOCCn1c2ccccc2c2nc3ccccc3nc21,3,38,0,5
Cc1nc(NC(=S)NC(=O)c2cccs2)ccc1Br,5,71*,11,17
Cc1ccc(NC(=O)C(C)Sc2n[nH]c(CNc3ccccc3)n2)cc1 (centres undefined),-2,1,-20,-14
C=C1CCC2C(C)(C)[C@@H](O)CC[C@@]2(C)[C@@H]1COc1ccc2ccc(=O)oc2c1 (some centres undefined),1,25,-8,-2
CC(C)CC(NS(=O)(=O)c1ccc2c(c1)oc(=O)n2C)C(=O)NC1CCCc2ccccc21 (centres undefined),3,0,62*,30
O=C(NNC(=O)c1ccccc1-n1cccc1)c1ccc(Cl)cc1,-1,62*,-2,0
Cc1nnc(SCc2nc3ccccc3s2)n1-c1ccccc1,7,24,12,7
c1ccc2nc(-c3ccc4c(c3)OCO4)ccc2c1,2,65*,48,26
COc1cc(NC(=O)c2cccc(F)c2)cc(OC)c1OC,2,63*,-19,-4
O=C(Nc1ccc(NC(=S)NC(=O)c2ccccc2Cl)cc1)c1cccc(Cl)c1,-2,-3,56*,41
C=CCN1C(=O)CN=C1NCc1ccccc1,-2,1,-12,-2
Cc1cccc(C(C)C)c1NC(=O)COC(=O)c1cccc(S(=O)(=O)N2CCc3ccccc3C2)c1,-2,0,56*,17
O=C(NC(=S)Nc1cccc2cccnc12)c1cccs1,4,70*,156*,109
O=C(Oc1oc(-c2ccco2)nc1C=Nc1ccccc1)c1ccoc1,2,-4,-86,-81*
COC(=O)C1=C(C)N(CCCC(=O)O)C(=O)NC1c1ccc(C#N)cc1 (centres undefined),1,-1,-74,-66*
CC(=O)NS(=O)(=O)c1cccnc1Nc1cccc(Cl)c1,0,5,-9,-7
COc1cc(OC)c2c(=O)cc(-c3cccnc3)oc2c1,2,62*,36,9
O=C(CSc1nncs1)Nc1ccc2[nH]c(=O)[nH]c2c1,-1,4,3,-3
COc1ccc(/C=N/N2CCN(C)CC2)cc1OC,3,0,19,3
CCOC(=O)Cc1ccc2sc(-c3ccccc3)nc2c1,6,-1,92*,53
SMILES,FXN GAA850 act,AHR act,HSF-1 act,HSF1 inhib
Cc1cc(-c2sccc2Br)nc(-n2cccc2)n1,1,/,72*,33
O=C(NCc1cccc(Cl)c1)C1CCC(=O)N(CCCN2CCOCC2)C1 (centres undefined),-1,/,12,-3
CCCC/C(O)=C1\C(=O)CC(C)(C)CC1=Nc1ccc(OC)cc1,-3,3,8,-3
Nc1cccc(CCc2nc3cc4ccccc4cc3[nH]2)c1,0,62*,15,12
CCCn1c(SCC(=O)c2cc(OC)ccc2OC)nnc1C(C)C,0,7,90*,48
CN(C)/C=N/c1c(C#N)cnn1-c1ncnc2sc(-c3ccccc3)cc12,2,58*,44,16
Cc1cccc2sc(NC(=O)[C@H](C)N3C(=O)C4CC=CCC4C3=O)nc12 (some centres undefined),-1,18,-68,-56*
Nc1nnc(/C=C/c2ccccc2Cl)s1,5,2,70*,35
COc1ccc(OC)c(Nc2nc(C3CC3)nc3c2nnn3Cc2ccccc2)c1,-2,3,-4,3
COC(=O)/C(=C\c1ccc2c(c1)c1ccccc1n2C)NC(=O)c1ccccc1,-2,76*,?,8
O=C1CC(c2ccccc2)CC(O)=C1C=Nc1ccccc1 (centres undefined),1,46,119*,68
O=C1CSC(c2ccccc2)N1Cc1ccccn1 (centres undefined),0,/,9,-4
O=S(Cc1ccc(Cl)cc1)CC(O)COCc1ccc(Cl)cc1 (centres undefined),0,0,1,1
CC(=O)Oc1ccc2c(C)cc(=O)oc2c1,1,2,-6,-3
CCC(C)(C)NC(=O)C(c1cccc(OC)c1OC)N(Cc1ccccc1)C(=O)CCC(=O)Nc1cc(C)on1 (centres undefined),-3,-3,3,1
Cc1ccc(N=C2C(=O)Nc3ccccc32)cc1C,2,13,51*,9
Cn1ncc(Cl)c1C(=O)NCc1ccc2c(c1)OCO2,-3,49*,-7,5
Cc1cnn(-c2cc(N/N=C/c3cccc(F)c3)ncn2)c1,3,13,56*,17
CCOc1ccc(NC(N)=O)cc1OCC,0,4,10,-1
N#C/C(=C\c1ccc(-c2cccc([N+](=O)[O-])c2)o1)C(=O)Nc1nc(-c2cccs2)cs1,2,79*,4,-3
Cc1cnc(NC(=O)c2cncc(Br)c2)s1,3,3,48,19
COc1ccccc1C1CC(c2ccc(Br)cc2)=NN1C(=O)c1cccnc1 (centres undefined),-3,63*,-3,13
CC(=O)Nc1ccc(S(=O)(=O)N2CCN(C(=O)c3ncoc3-c3cccc(C)c3)CC2)cc1,3,11,9,2
Nc1nnc(SCC(=O)c2ccc3ccccc3c2)s1,/,48*,39,13
COc1ccc(NC(=O)Nc2ccccc2OC)cc1,7,5,28,2
SMILES,FXN GAA850 act,AHR act,HSF-1 act,HSF1 inhib
COc1cccc(C(=O)N/N=C(\C)CC(=O)Nc2ccc(N(C)C)cc2)c1,2,20,5,0
CCN(C(=O)COC(=O)c1cn(-c2ccccc2)nc1-c1ccccc1)C1CCS(=O)(=O)C1 (centres undefined),1,-3,1,0
O=C(O)c1ccc(-n2cc(C(=O)c3ccccc3O)cn2)cc1,4,9,-1,-3
Cc1cccc2cc3c(N)c(C#N)sc3nc12,-1,-7,-63,-54*
CSc1nnc2n(C)c3c(c(=O)n12)C1(CCCC1)Cc1ccccc1-3,0,16,-9,-9
CCOC(=O)c1c(S(=O)(=O)N2CCCCC2C)c(C)n(C)c1C (centres undefined),1,2,-91,-88*
CC(C)c1ccc(-n2nc3ccc(N)cc3n2)cc1,1,58*,0,-4
Cc1cc(C(=O)COC(=O)c2ccc[nH]c2=O)c(C)n1-c1ccccc1F,-5,7,-64,-51*
CC1=NN(c2ccccc2)C(=O)/C1=C\c1cc(C)n(C)c1C,2,54*,1,5
O=C(O)COn1c(-c2ccc(Cl)cc2)nc2ccc(Cl)cc21,5,67*,92*,63
CC(=O)Nc1nc(C)nc(-c2ccccc2)c1C(C)=O,-1,0,-8,-5
COc1cccc(N=Nc2c(=O)[nH]n3c(C)cc(C)nc23)c1,1,28,-3,-5
